Experimental data as given in PubChem BioAssay (NCI).
This is part of a sample that, as a whole, favours compounds with a hit. Of some 83,000 tested, about 20% had one in any assay.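 Results are percent growth after 48 hours of single-concentration exposure. 100 means growth as in untreated cells, lower positive values show inhibition; negative values down to -100 show cell death.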 Values without a mark were called inactive. Activity calls are given as the source filed them. Rule for the calls: active = growth percent below 10; inactive = the rest.

Assays:
Assay in all cases: NCI-60 one-dose screen, 48 h (100 = growth as untreated, 0 = no growth, -100 = all killed)
Conditions in all cases: 10 µM unless noted
[1] = system: HT29 colon
[2] = system: SNB-75 CNS
[3] = system: SNB-19 CNS
[4] = system: U251 CNS
[5] = system: PC-3 prostate
[6] = system: SK-MEL-5 melanoma
[7] = system: UACC-62 melanoma
[8] = system: LOX IMVI melanoma
[9] = system: SK-MEL-28 melanoma
[10] = system: SK-MEL-2 melanoma
[11] = system: EKVX NSCLC
[12] = system: SN12C renal
[13] = system: UO-31 renal
[14] = system: TK-10 renal
[15] = system: ACHN renal
[16] = system: A498 renal
[17] = system: CCRF-CEM leukemia
[18] = system: MOLT-4 leukemia
[19] = system: CAKI-1 renal

SMILES | growth [1] | growth [2] | growth [3] | growth [4] | growth [5] | growth [6] | growth [7] | growth [8] | growth [9] | growth [10] | growth [11] | growth [12] | growth [13] | growth [14] | growth [15] | growth [16] | growth [17] | growth [18] | growth [19]
COc1ccc(C(=O)c2c(N)c(C#N)cn2-c2ccccc2OC)cc1 | 6.81% (active) | 29.3% | 29.8% | 34.2% | 36.2% | 6.34% (active) | 23.3% | 23.8% | 59.2% | 45.3% | 48.2% | 45.1% | 47.9% | 83.2% | 46.7% | 7.39% (active) | 19.9% | 30.5% | –
NS(=O)(=O)c1ccc(Nc2nc(SCC(=O)c3ccc(Cl)cc3)nc3c2CCCC3)cc1 | 8.57% (active) | 85.8% | 65.9% | – | 31.4% | 65.8% | 48.2% | 23.6% | 68.5% | 67% | 47.8% | 25.6% | 38% | 86.6% | – | 61.1% | 41.1% | 38.4% | 43.2%
CC(=O)c1cc(C(=O)N2c3ccccc3Sc3ccccc32)n2ccc3ccccc3c12 | 14.8% | 34.6% | 49.1% | 37.8% | 37.6% | 37.3% | 21.4% | 41.4% | 62.7% | -77.5% (active) | 61.3% | 67.6% | 42.8% | 98.4% | 42.5% | 12.9% | 28% | 49.1% | 39.8%
Cc1[nH]c(C(=O)Nc2ccccc2OCc2cccc(C(=O)N3CCC[C@@H](N)C3)c2)c(Cl)c1Cl | -71.9% (active) | -96.3% (active) | -84.4% (active) | -83.9% (active) | -88.9% (active) | -97.7% (active) | -90.8% (active) | -90% (active) | -84.6% (active) | -74.1% (active) | -93.4% (active) | -79.4% (active) | -89.5% (active) | -90.2% (active) | -96.4% (active) | 56.2% | -26.6% (active) | -55.2% (active) | -92.8% (active)
Clc1ccc(N/N=c2/oc3ccccc3cc2-c2cc3ccccc3[nH]2)cc1 | 69.2% | – | 85.4% | 80.2% | 63.9% | 82.5% | 73.9% | – | 97.7% | 108% | – | 70.9% | 49.7% | 145% | 49.7% | – | 79.7% | 69.6% | 58.4%
COc1ccc([C@@H]2[C@@H](O)C(=O)N2c2cc(OC)c(OC)c(OC)c2)cc1F | -31.9% (active) | 17.6% | 24.7% | 12.2% | 20.9% | -34% (active) | 33.4% | -4.8% (active) | 68.6% | -5.37% (active) | 41.8% | 28.7% | 30.1% | 86.3% | 28.4% | -29.5% (active) | 18.5% | 15.8% | 30.3%
NC(=O)c1cccc(C#CCNC[C@H]2C[C@@H](n3ccc4c(Cl)ncnc43)[C@H](O)[C@@H]2O)c1 | 105% | 87.7% | 102% | 100% | 102% | 101% | 96.1% | 101% | 102% | 104% | 106% | 99.5% | 92.4% | 97.3% | 106% | 94.7% | 102% | 114% | 94.4%
NC(=O)c1cccc(-n2ccc3cc(NC(=O)Nc4ccc(N5CCOCC5)c(C(F)(F)F)c4)ccc32)n1 | 4.89% (active) | -24.4% (active) | 2.44% (active) | 0.717% (active) | 5.77% (active) | -79.6% (active) | -16.1% (active) | -10.9% (active) | -0.669% (active) | 1.78% (active) | 11.2% | 14.1% | 4.85% (active) | -7.65% (active) | 11.6% | -57.1% (active) | 1.21% (active) | -38.9% (active) | 6.33% (active)
CN1CCN(Cc2ccc(NC(=O)c3cncc(C#Cc4cnc5ccc(NCCCO)nn45)c3)cc2C(F)(F)F)CC1 | -2.42% (active) | -70.8% (active) | -0.64% (active) | -68% (active) | -19.2% (active) | -87% (active) | -14.1% (active) | -86.3% (active) | – | -90.8% (active) | -3.09% (active) | 15.6% | -1.42% (active) | -28.7% (active) | 3.14% (active) | -98.8% (active) | 6.66% (active) | 8.92% (active) | -1.99% (active)
CC(=O)c1cc(C(=O)c2ccc(Br)cc2)n2cc(C)cc(C)c12 | 94.9% | 89.8% | 90.5% | 101% | 87.1% | 66.3% | 82.6% | 86.3% | 92.4% | 102% | 71.7% | 90.8% | 84.8% | 103% | 98.9% | 76.8% | 97% | 87% | –
